# Measurements: PubChem BioAssay (NCATS)
# “And” between values parts separate entries of the source, which are not always exact repeats. Equal entries are not always repeated. Unmarked numbers belong to inactive results. Records with an inconclusive call do not appear. Where a call stands in place of a potency, no number is given. More than one record can exist for a structure, and the calls need not agree. The source made the active and inactive calls. Unless noted, calls follow the shape of the dose curve; as a rule, active = well fitted curve in the direction sought with a large enough effect; inconclusive = small, poorly fitted or top-dose-only effect, or another doubt; inactive = no such curve, though single readings can be large; an effect the other way counts as inactive or inconclusive.
# Legend:
# [1] = tested on: Hek293T; test: Primary qHTS to identify gynecologic anti-cancer compounds using libraries of approved drugs and bioactive compounds (AID 1345084); settings: Gynecologic cancer cell panel viability, ATPlite luminescence, 48 h, control line for the selectivity index; series mostly up to 57.5 µM; also: nearly all actives have a fitted effect of over 55% in size; also: potency is read from the fitted curve at half-maximal effect
# Outline: (§1)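 ATP-based viability (ATPlite), 1,000 cells/well, 16 h pre-incubation, 48 h compound at 37 C, 5% CO2, 15 min RT before read.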
# [2] = tested on: JEG-3; test: as above; settings: Gynecologic cancer cell panel viability, ATPlite luminescence, 48 h; series mostly up to 57.5 µM
# Outline: as §1
# [3] = tested on: OV90; test: as above; settings: Gynecologic cancer cell panel viability, ATPlite luminescence, 48 h; series mostly up to 57.5 µM
# Outline: as §1
# [4] = tested on: SKOV3; test: as above; settings: Gynecologic cancer cell panel viability, ATPlite luminescence, 48 h; series mostly up to 57.5 µM
# Outline: as §1
# [5] = tested on: Tov-21-G; test: as above; settings: Gynecologic cancer cell panel viability, ATPlite luminescence, 48 h; series mostly up to 57.5 µM
# Outline: as §1
# [6] = tested on: Tov112D; test: as above; settings: Gynecologic cancer cell panel viability, ATPlite luminescence, 48 h; series mostly up to 57.5 µM
# Outline: as §1
# [7] = Drug repurposing screens with cells derived from glioblastoma tumor samples (AID 1345199); settings: GBM patient neurospheres viability, ATP luminescence, 48 h; also: nearly all actives have a fitted effect of over 40% in size; also: potency is read from the fitted curve at half-maximal effect
# Outline: (§2)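 Primary testing used CD133+ neurospheres from four GBM patients, seven concentrations, 48 h exposure and ATP-based viability; confirmation added three slower-growing patient lines.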
# [8] = tested on: astro; test: as above; settings: viability, ATP luminescence, 48 h; series mostly up to 45.9 µM
# Outline: as §2
# [9] = tested on: PA-1; test: Primary qHTS to identify gynecologic anti-cancer compounds using libraries of approved drugs and bioactive compounds (AID 1345084); settings: Gynecologic cancer cell panel viability, ATPlite luminescence, 48 h; series mostly up to 57.5 µM; also: nearly all actives have a fitted effect of over 55% in size; also: potency is read from the fitted curve at half-maximal effect
# Outline: as §1
# [10] = qHTS assay for small molecule activators of the human pregnane X receptor (PXR) signaling pathway (AID 720659; call rule not given here)
# [11] = at 20 µM (top of the series), tumour line C
# [12] = at 21.2 µM (top of the series), tumour line B
# [13] = at 21.2 µM (top of the series), tumour line D
# [14] = at 46.1 µM (top of the series), tumour line C
# [15] = at 45.9 µM (top of the series), tumour line B
# [16] = at 45.9 µM (top of the series), tumour line D
# [17] = at 46 µM (top of the series), tumour line A
compound,measurement,setting,value
CCCCC(CC)CN1CN(CC(CC)CCCC)CC(C)(N)C1 (stereo not given),Potency,[1],inactive
same,Potency,[2],inactive
same,Potency,[3],inactive
same,Potency,[4],inactive
same,Potency,[5],inactive
same,Potency,[6],inactive
same,"activity, negative = cell killing",[7]; [11],-6.58%
same,"activity, negative = cell killing",[7]; [12],-11%
same,"activity, negative = cell killing",[7]; [13],-24%
same,Potency,[8],inactive
CCOC(=O)c1c(N)sc2c1CCN(Cc1ccccc1)C2,Potency,[1],inactive
same,Potency,[2],inactive
same,Potency,[4],inactive
same,Potency,[5],inactive
same,Potency,[6],inactive
same,"activity, negative = cell killing",[7]; [14],-15.7%
same,Potency,[7]; tumour line A,11.2 µM (active)
same,Potency,[8],inactive
CCN(CC)CCOC(=O)C(Cc1cccc2ccccc12)CC1CCCO1 (stereo not given),Potency,[1],inactive
same,Potency,[2],inactive
same,Potency,[9],inactive
same,Potency,[5],inactive
same,Potency,[6],inactive
same,"activity, negative = cell killing",[7]; [11],6.25%
same,"activity, negative = cell killing",[7]; [12],-13.3%
same,"activity, negative = cell killing",[7]; [13],-13.7%
same,Potency,[7]; tumour line A,11.2 µM (active)
same,Potency,[8],inactive
CC(=O)OCC(=O)[C@H]1CC[C@H]2[C@@H]3CCC4=CC(=O)CC[C@]4(C)[C@H]3CC[C@]12C,Potency,[1],inactive
same,Potency,[2],inactive
same,Potency,[3],inactive
same,Potency,[4],inactive
same,Potency,[5],inactive
same,Potency,[6],inactive
same,"activity, negative = cell killing",[7]; [14],-12.5%
same,Potency,[7]; tumour line A,8.91 µM (active)
same,Potency,[8],inactive
CCc1nn(CCCN2CCN(c3cccc(Cl)c3)CC2)c(=O)n1CCOc1ccccc1,Potency,[1],inactive
same,Potency,[2],inactive
same,Potency,[4],inactive
same,Potency,[5],inactive
same,Potency,[6],inactive
same,"activity, negative = cell killing",[7]; [15],-29%
same,"activity, negative = cell killing",[7]; [14],-17.6%
same,Potency,[7]; tumour line A,7.94 µM (active) and 10 µM (active)
same,Potency,[7]; tumour line D,15.8 µM (active) and 11.2 µM (active)
same,Potency,[8],35.5 µM (active) and 25.1 µM (active)
O=C1OC(CN2CCOCC2)CN1/N=C/c1ccc([N+](=O)[O-])o1 (stereo not given),Potency,[1],inactive
same,Potency,[2],inactive
same,Potency,[9],inactive
same,Potency,[4],inactive
same,Potency,[5],inactive
same,Potency,[6],inactive
same,"activity, negative = cell killing",[7]; [11],-25.2%
same,"activity, negative = cell killing",[7]; [12],2.66%
same,"activity, negative = cell killing",[7]; [13],-3.22%
same,Potency,[8],inactive
Cc1ccc2c(Br)cc(Br)c(O)c2n1,Potency,[9],10 µM (active)
same,Potency,[4],15.8 µM (active)
same,Potency,[5],17.8 µM (active)
Oc1c(Cl)cc(Cl)c(Cl)c1Cc1c(O)c(Cl)cc(Cl)c1Cl,Potency,[1],8.91 µM (active)
same,Potency,[3],10 µM (active)
same,Potency,[9],11.2 µM (active)
same,Potency,[5],inactive
same,outcome,[10],inactive
C[N+]1(CC2COC(c3ccccc3)(C3CCCCC3)O2)CCCCC1 (stereo not given),Potency,[1],inactive
same,Potency,[2],inactive
same,Potency,[4],inactive
same,Potency,[5],inactive
same,Potency,[6],inactive
same,Potency,[8],inactive
CCCCCCCCCCCCCC[N+](C)(C)Cc1ccccc1,Potency,[4],22.4 µM (active)
same,Potency,[5],20 µM (active)
same,Potency,[6],14.1 µM (active)
same,Potency,[8],12.6 µM (active)
CCCCCCCCNC(C)C(O)c1ccc(SC(C)C)cc1 (stereo not given),Potency,[6],inactive
same,Potency,[8],22.4 µM (active)
O[C@@H](c1cc(C(F)(F)F)nc2c(C(F)(F)F)cccc12)[C@H]1CCCCN1,Potency,[4],25.1 µM (active)
same,Potency,[8],22.4 µM (active)
CCC(CC)(CC(=O)Nc1cccc(/C=C/c2nc(C3CCC3)cs2)c1)C(=O)O,Potency,[4],inactive
same,Potency,[6],inactive
same,Potency,[8],15.8 µM (active)
COc1cc(N)c(Cl)cc1C(=O)NC1CCN(Cc2ccccc2)CC1,Potency,[2],inactive
same,Potency,[9],inactive
same,Potency,[4],inactive
same,Potency,[5],inactive
same,Potency,[6],inactive
same,"activity, negative = cell killing",[7]; [11],12.2%
same,"activity, negative = cell killing",[7]; [12],-4.38%
same,"activity, negative = cell killing",[7]; [13],-20.9%
same,Potency,[7]; tumour line A,11.2 µM (active)
Cc1cc(CC(=O)O)c(C)n1-c1ccc(Cl)cc1,Potency,[2],inactive
same,Potency,[3],inactive
same,Potency,[9],inactive
same,Potency,[4],inactive
same,Potency,[5],inactive
same,Potency,[6],inactive
same,"activity, negative = cell killing",[7]; [15],-14.5%
same,"activity, negative = cell killing",[7]; [16],3.83%
same,Potency,[7]; tumour line A,25.1 µM (active)
CC[C@H](c1ccc(O)cc1)[C@@H](CC)c1ccc(O)cc1,Potency,[2],inactive
same,Potency,[9],inactive
same,Potency,[4],inactive
same,Potency,[5],inactive
same,Potency,[6],inactive
same,"activity, negative = cell killing",[7]; [11],-16.2%
same,"activity, negative = cell killing",[7]; [12],5.51%
same,"activity, negative = cell killing",[7]; [13],-30%
same,Potency,[7]; tumour line A,14.1 µM (active)
CN=C(N)NCCC[C@H](N)C(=O)O,"activity, negative = cell killing",[7]; [15],-4.01% and -7.28% and -14.2%
same,"activity, negative = cell killing",[7]; [16],-19.7% and 0.377% and -12.4%
same,"activity, negative = cell killing",[7]; [17],-28.1%
same,"activity, negative = cell killing",[7]; [14],8.15% and -7.9% and -1.89%
same,Potency,[8],inactive
NC(N)=NCc1cccc(I)c1,"activity, negative = cell killing",[7]; [15],-24.3% and -14.8%
same,Potency,[7]; tumour line A,12.6 µM (active)
same,Potency,[8],inactive
C#C[C@]1(O)CC[C@H]2[C@@H]3CCC4=Cc5oncc5C[C@]4(C)[C@H]3CC[C@@]21C,Potency,[2],inactive
same,Potency,[3],inactive
same,Potency,[9],10 µM (active)
same,Potency,[5],inactive
same,Potency,[6],inactive
same,"activity, negative = cell killing",[7]; [15],-5.62%
same,"activity, negative = cell killing",[7]; [16],-8.01%
same,"activity, negative = cell killing",[7]; [17],-25.3%
same,"activity, negative = cell killing",[7]; [14],-28.8%
same,Potency,[8],inactive
CN1CCC[C@@H]1CCO[C@](C)(c1ccccc1)c1ccc(Cl)cc1,Potency,[2],20 µM (active)
same,Potency,[3],11.2 µM (active)
same,Potency,[4],22.4 µM (active)
CCC1Nc2cc(Cl)c(S(N)(=O)=O)cc2S(=O)(=O)N1 (stereo not given),Potency,[2],inactive
same,Potency,[3],inactive
same,Potency,[9],inactive
same,Potency,[4],inactive
same,Potency,[5],inactive
same,Potency,[6],inactive
same,"activity, negative = cell killing",[7]; [15],-19.7%
same,"activity, negative = cell killing",[7]; [16],9.79%
same,"activity, negative = cell killing",[7]; [14],-1.53%
same,Potency,[8],inactive
CC(=C(CCOC(=O)C(C)C)SSC(CCOC(=O)C(C)C)=C(C)N(C=O)Cc1cnc(C)nc1N)N(C=O)Cc1cnc(C)nc1N,Potency,[2],inactive
same,Potency,[3],inactive
same,Potency,[9],inactive
same,Potency,[4],inactive
same,Potency,[5],inactive
same,Potency,[6],inactive
same,"activity, negative = cell killing",[7]; [15],1.68%
same,"activity, negative = cell killing",[7]; [16],3.5%
same,"activity, negative = cell killing",[7]; [14],-16.1%
same,Potency,[8],inactive
